From article PMC5540273 (PLoS ONE, 2017)

Tests used:
Settings in all cases: concentration: 1 μM, replicates: in singlicate; n = 1
BMX = test system: BMX
BRAF = test system: BRAF
BRK = test system: T1, BRK
T1 construct: gene PTK6

BRSK1 = test system: BRSK1
BRSK2 = test system: BRSK2
BTK = test system: BTK
BUB1 = test system: BUB1
CAMK1B = test system: CAMK1B
CAMK1D = test system: CAMK1D
CAMK1G = test system: CAMK1G
CAMK1 = test system: CAMK1
CAMK2A = test system: CAMK2A
CAMK2B = test system: CAMK2B
CAMK2D = test system: CAMK2D
CAMK2G = test system: CAMK2G
CAMK4 = test system: CAMK4
CAMKK1 = test system: CAMKK1
CAMKK2 = test system: CAMKK2
CASK = test system: CASK
CDC2L1 = test system: T2, CDC2L1
T2 construct: gene CDK11B
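Note: KINOMEscan kinase panel screen.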

SMILES | %Inh (BMX) [%] | %Inh (BRAF) [%] | %Inh (BRK) [%] | %Inh (BRSK1) [%] | %Inh (BRSK2) [%] | %Inh (BTK) [%] | %Inh (BUB1) [%] | %Inh (CAMK1B) [%] | %Inh (CAMK1D) [%] | %Inh (CAMK1G) [%] | %Inh (CAMK1) [%] | %Inh (CAMK2A) [%] | %Inh (CAMK2B) [%] | %Inh (CAMK2D) [%] | %Inh (CAMK2G) [%] | %Inh (CAMK4) [%] | %Inh (CAMKK1) [%] | %Inh (CAMKK2) [%] | %Inh (CASK) [%] | %Inh (CDC2L1) [%]
Cc1cccc(NC(=O)Nc2ccc(Oc3ncnc4ccn(C)c34)cc2)c1 | 0 | 0 | 0 | 0 | 0 | 91.6 | 0 | 14 | 6 | 0 | 0 | 0 | 0 | 0 | 0 | 0 | 0 | 0 | 0 | 0
Nc1ncc(-c2cccnc2)c2scc(-c3ccc4c(c3)CCN4C(=O)Cc3ccccc3)c12 [GSK683281] | 20 | 0 | 68 | 27 | 0 | 0 | 0 | 0 | 22 | 21 | 22 | 0 | 0 | 19 | 37 | 1 | 34 | 26 | 26 | 0
C[C@@H]1CC[C@@H](C(=O)Nc2ccccc2)CN1c1cc(-c2ccc3c(N)n[nH]c3c2)nc(N)n1 [GSK2286062] | 24 | 0 | 3 | 0 | 0 | 0 | 16 | 0 | 23 | 6 | 28 | 0 | 0 | 17 | 18 | 0 | 0 | 7 | 5 | 7
CC(C)c1nc(-c2cccc(NS(=O)(=O)c3c(F)cccc3F)c2F)c(-c2ccnc(Nc3ccc(N4CCOCC4)nc3)n2)s1 [GSK2008607] | 99.2 | 99.9 | 88 | 49 | 75 | 95.3 | 98 | 67 | 94.3 | 42 | 81 | 0 | 0 | 3 | 29 | 65 | 55 | 15 | 0 | 12
CCn1c(-c2nonc2N)nc2c(C#CC(C)(C)O)ncc(OCCCCN)c21.O=C(O)C(F)(F)F.O=C(O)C(F)(F)F [GSK507274] | 19 | 8 | 27 | 0 | 0 | 0 | 37 | 0 | 40 | 7 | 31 | 0 | 0 | 4 | 19 | 50 | 0 | 0 | 19 | 0
CCCCc1nn2ncccc2c1-c1ccnc(Nc2ccc(N3CCN(C)CC3)cc2)n1 [GW684941] | 53 | 86 | 69 | 3 | 0 | 57 | 93.3 | 25 | 0 | 0 | 28 | 0 | 0 | 0 | 0 | 0 | 0 | 0 | 16 | 0
Cc1ccc(F)c(C(=O)Nc2cccc(-c3nn4ccccc4c3-c3ccnc(Nc4cccc(F)c4)n3)c2)c1F [GSK361061] | 48 | 68 | 74 | 12 | 0 | 0 | 42 | 0 | 18 | 12 | 26 | 5 | 0 | 8 | 15 | 11 | 17 | 14 | 19 | 0
Cc1ccc(C)c(NC(=O)NC2CCN(c3ccnc(Nc4ccc(F)cc4)n3)C2)c1 (stereo not shown) [GSK1379720] | 0 | 0 | 21 | 0 | 0 | 0 | 49 | 0 | 6 | 11 | 2 | 0 | 0 | 19 | 4 | 0 | 0 | 0 | 9 | 0
